Results on 37 compounds are retold here after PubChem BioAssay (NCI).

Structures are written as SMILES. The panel holds about 83,000 compounds, 20% with a hit somewhere; the sample as a whole holds those more often.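 How to read the values: 0–100, growth inhibition (40 = 60% inhibited); 0, no net growth; -100 to 0, cell death (-40 = 40% of starting cells died; -100 = all dead).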 Values without a mark were called inactive. The source made the active and inactive calls. Rule for the calls: active = growth percent below 10; inactive = the rest.

This assay relates to NCI-H226 lung. In words: NCI-60 one-dose screen, 48 h (100 = growth as untreated, 0 = no growth, -100 = all killed). The settings on record: 10 µM unless noted.
Consider `COc1cc(C2CC(c3cc(OC)c(OC)c(OC)c3)=NN2C(C)=O)ccc1OCc1ccccc1` (configuration not stated), for which the growth was 28%. Then `Cc1cc(N=C2NC(=O)CS2)n[nH]1`, with 132%; and `C=C1CC[C@@H]2[C@]3(C)COC(c4cn[nH]c4-c4ccc(OC)cc4)O[C@@H]3CC[C@@]2(C)[C@@H]1C/C=C1/C(=O)OCC1O` (some centres not stated), with -45% (active); and `COc1cc2c(c(OC)c1OC)C(=O)CC(c1cccc(NC(=O)c3cc(N)ccc3Cl)c1)O2` (configuration not stated), with 54.3%. Then `O=C(N=Nc1c(O)[nH]c2ccc(Cl)cc12)c1ccc2nc(-c3ccccc3)[nH]c2c1`, with 91.1%; and `CNC(=O)c1cc(Oc2ccc3nc(NC(=O)Nc4cccc(OC(F)(F)F)c4)sc3c2)ccn1`, with -24.5% (active); and `COc1cc2c(c(OC)c1OC)C(=O)CC(c1cccc(NC(=O)c3cc([N+](=O)[O-])ccc3Cl)c1)O2` (configuration not stated), with 25.3%.

`COc1ccc(C2=NN(C(C)=O)C(c3ccc(OCc4ccc(Cl)cc4)c(OC)c3)C2)cc1OC` (configuration not stated): the growth is 49.9%. Then `COc1ccc2cc([C@H](C)C(=O)N/N=C/c3ccc(Br)cc3)ccc2c1`, with 103%. For the compound `CCCCCCCCc1ccc(C(=O)Nc2ccc(C)cc2C(=O)O)cc1C`, the growth was 89.4%. For the compound `CSc1ccccc1NC(=O)c1ccc2nn(/C(C#N)=C/c3ccccn3)nc2c1`, the growth was -96.8% (active). The value for `COCOc1ccc2c(=O)c(C)c(C(=O)N[C@@H](Cc3ccccc3)C(O)C(=O)NCCc3ccc(OC)cc3)oc2c1` (some centres not stated) was 110%; that for `CSc1ccc(C(=O)Nc2ccc3nnn(/C(C#N)=C/c4ccccn4)c3c2)cc1` was -53.4% (active).

In the case of `COc1ccc(NC(=O)Cn2c(/C=C/c3cccc([N+](=O)[O-])c3)nc3ccccc3c2=O)cc1`, the growth was 12.8%. With `CC1(C)CC[C@]2(C(=O)Nc3ccc(Br)cc3)CC[C@]3(C)C(=CCC4[C@@]5(C)C[C@@H](O)[C@H](O)[C@@](C)(CO)C5CC[C@]43C)C2C1` (some centres not stated), the growth is -28.6% (active). On to `N#Cc1c(-c2cccc(Cl)c2Cl)cc(-c2c[nH]c3ccccc23)[nH]c1=O`, for which the growth is 8.48% (active). The value for `O=c1onc(-c2cc3ccccc3nc2Cl)n1-c1cccc2ccccc12` was 40.8%. Then `CCN(CC)CCOc1ccc(Nc2ncc3cc(-c4ccc(O)c(C#N)c4)c(=O)n(C)c3n2)cc1`, with 49.3%; and `Cc1ccc(NC(=O)[C@]23CCC(C)(C)CC2C2=CCC4[C@@]5(C)C[C@@H](O)[C@H](O)[C@@](C)(CO)C5CC[C@@]4(C)[C@]2(C)CC3)cc1` (some centres not stated), with 9.45% (active).

`N#Cc1c(NCc2ccccc2)n[nH]c1Nc1ccccc1`: the growth is 50.2%.

As for `CCCSc1nc(NCCc2c[nH]c3ccccc23)c(C#N)c(-c2ccc(OC)cc2)n1`, the growth was 50.7%.

As for `O=C(NNc1ccccc1)n1c(=O)c2ccccc2c(=O)n1-c1ccccc1`, the growth was 95.7%.

Turning to `COc1cc(C2CC(c3cc(OC)c(OC)c(OC)c3)=NN2C(C)=O)ccc1OCc1ccc(F)cc1` (configuration not stated), the growth is 49.8%. Then `CN1CCN(Cc2ccc(C(=O)Nc3cccc(C#Cc4cccc5[nH]nc(N)c45)c3)cc2C(F)(F)F)CC1`, with -84% (active). Take `COc1ccc(C(=O)/C=C/c2cccc3ccccc23)cc1S(N)(=O)=O`: the growth was 32.7%. The value for `O=C(/C=C/c1ccc(O)c(O)c1)NC1CCOC1O` (configuration not stated) was 120%; that for `C=C1CCC2C3(C)COC(c4ccccc4F)OC3CCC2(C)C1CC(O)C1=CCOC1=O` (configuration not stated) was 83.6%; that for `COc1cc(/C=C/C(=O)c2ccc(C)cc2)ccc1Oc1nc(Nc2ccc(F)cc2)nc(N(C)C)n1` was 61.9%.

In the case of `COc1cc2oc(-c3cccc(C(=O)Nc4ccc(Cl)cc4)c3)cc(=O)c2c(OCCNC(=O)[C@@H](N)CCC(=O)O)c1OC`, the growth was 86.6%. The value for `C=C1CCC2C3(C)COC(c4ccc(F)cc4)OC3CCC2(C)C1CC(O)C1=CCOC1=O` (configuration not stated) was 58%; that for `Cc1ccc(C(SCCNCc2cc(N(C)C)ccn2)(c2ccccc2)c2ccccc2)cc1` was -6.05% (active). The value for `COc1ccc(-c2c(Nn3cnnn3)no[n+]2[O-])cc1` was 83.2%; that for `CC1=C(C(=O)c2ccccc2)C(c2cccc3ccccc23)n2c(nc3ccccc32)N1` (configuration not stated) was 50%; that for `CC1(C)CC[C@]2(C(=O)Nc3ccccc3)CC[C@]3(C)C(=CCC4[C@@]5(C)C[C@@H](O)[C@H](O)[C@@](C)(CO)C5CC[C@]43C)C2C1` (some centres not stated) was 54.3%. Then `O=C(N/N=C/c1ccc(-c2ccc(O)cc2)o1)c1[nH]c2ccc(Br)cc2c1-c1ccccc1`, with 10.6%.

Regarding `CC(=O)Nc1ccc(-c2cn(-c3cccc(C(=O)Nc4ccc(N5CCN(C)CC5)cc4)c3)nn2)cn1`, the growth was 69.1%. The value for `COc1cc2oc(-c3cccc(NC(=O)[C@H](Cc4ccccc4)NC(=O)OC(C)(C)C)c3)cc(=O)c2c(OC)c1OC` was 28%.
